Records with an inconclusive call do not appear. Active and inactive are the calls of the source. Unless noted, calls come from the whole dose curve.
What was measured:
[1] = qHTS assay to identify small molecule agonists of the vitamin D receptor (VDR) signaling pathway - cell viability counter screen (AID 743224; active = well fitted curve in the direction sought with a large enough effect in the repeat runs; an effect the other way counts as inactive or inconclusive; note: series mostly up to about 63 µM; % is set by controls: 0 for no effect and ±100 for the full control effect; nearly all actives have a fitted effect of over 50% in size)
Procedure, shortened: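 Compounds were pin-transferred onto VDR-bla cells plated 4 h earlier; following 16 h incubation at 37C, cell viability was quantified by CellTiter-Glo luminescence after 30 min at room temperature.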

[2] = qHTS assay to identify small molecule agonists of the NFkB signaling pathway - cell viability counter screen (AID 1159515); note: series mostly up to about 61 µM; % is set by controls: 0 for no effect and ±100 for the full control effect; nearly all actives have a fitted effect of over 55% in size
Procedure, shortened: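 Parallel cytotoxicity counter screen in ME-180 cells carrying an NFkB-response-element beta-lactamase reporter, 2,000 cells/well. Compound exposure lasted 5 hr at 37 C, 5% CO2. Cell viability was quantified by CellTiter-Glo luminescence.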

[3] = qHTS assay to identify small molecule agonists of the endoplasmic reticulum stress response signaling pathway (AID 1159516; active = well fitted activation curve with a large enough effect in the signal ratio in the repeat runs, not every such curve was filed as active; the % refers to the signal ratio; note: % is set by controls: 0 for no effect and ±100 for the full control effect)
Procedure, shortened: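 Using a HeLa line with an ESRE-driven beta-lactamase gene, agonist activity was measured by FRET substrate fluorescence (460 and 530 nm emission) after cells were treated with compounds for 5 hr at 37 C and 5% CO2.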

[4] = qHTS assay to identify small molecule agonists of the endoplasmic reticulum stress response signaling pathway - cell viability counter screen (AID 1159517);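 note: HeLa cells carrying an ER stress response element beta-lactamase reporter; series mostly up to about 61 µM; % is set by controls: 0 for no effect and ±100 for the full control effect; nearly all actives have a fitted effect of over 50% in size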
Procedure, shortened: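 Cytotoxicity of test compounds toward ESRE-bla HeLa cells was assessed after 5 hr exposure. The luminescent CellTiter-Glo signal was measured 30 min after reagent addition.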

[5] = qHTS assay to identify small molecule agonists of the AP-1 signaling pathway - cell viability counter screen (AID 1159525); note: nearly all actives have a fitted effect of over 55% in size
Procedure, shortened: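 Each titration point was normalised to DMSO and tetra n-octyl ammonium bromide controls. The read was Cell Titer Glo luminescence after 30 min at RT, following 5 h compound exposure of ME-180 AP-1-bla cells at 37 °C.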

[6] = qHTS assay to identify small molecule agonists of the AP-1 signaling pathway (AID 1159526); note: % is set by controls: 0 for no effect and ±100 for the full control effect
[7] = molecular target: Retinoic acid receptor RXR-alpha (Homo sapiens) (UniProt P19793); experiment: qHTS assay to identify small molecule agonists of the RXR signaling pathway (AID 1159527); note: % is set by controls: 0 for no effect and ±100 for the full control effect; nearly all actives have a fitted effect of over 35% in size
Chain of Retinoic acid receptor RXR-alpha (Homo sapiens) (P19793 whole entry, looked up): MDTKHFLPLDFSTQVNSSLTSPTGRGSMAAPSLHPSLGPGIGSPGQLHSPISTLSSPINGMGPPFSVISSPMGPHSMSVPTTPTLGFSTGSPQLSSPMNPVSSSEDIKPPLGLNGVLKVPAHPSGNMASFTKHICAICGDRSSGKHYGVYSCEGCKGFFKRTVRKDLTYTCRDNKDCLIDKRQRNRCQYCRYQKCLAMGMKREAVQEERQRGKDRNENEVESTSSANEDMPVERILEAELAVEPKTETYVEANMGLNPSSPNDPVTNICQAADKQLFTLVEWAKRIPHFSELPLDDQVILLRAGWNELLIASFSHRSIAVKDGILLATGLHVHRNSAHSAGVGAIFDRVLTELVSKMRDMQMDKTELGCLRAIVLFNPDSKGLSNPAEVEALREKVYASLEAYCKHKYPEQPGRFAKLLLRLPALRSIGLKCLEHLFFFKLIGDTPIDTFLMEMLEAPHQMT
Procedure, shortened: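 Reporter activation is measured as beta-lactamase activity via FRET substrate cleavage (emission 460/530 nm) in HEK 293T cells expressing an RXR-alpha-driven bla construct, following 16 hr compound exposure at 37 C.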

[8] = qHTS assay to identify small molecule antagonists of the vitamin D receptor (VDR) signaling pathway - cell viability counter screen (AID 743225; active = well fitted curve in the direction sought with a large enough effect in the repeat runs; an effect the other way counts as inactive or inconclusive; note: % is set by controls: 0 for no effect and ±100 for the full control effect; nearly all actives have a fitted effect of over 50% in size)
Procedure, shortened: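 Cytotoxicity toward the VDR-bla HEK 293T line was scored by ATP-based CellTiter-Glo luminescence, read in the wells already used for the beta-lactamase readout after 16 h compound treatment under 3 nM 1-alpha,25-dihydroxyvitamin D3 stimulation.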

[9] = qHTS assay to identify small molecule antagonists of the retinoid-related orphan receptor gamma (ROR-gamma) signaling pathway - cell viability counter screen (AID 1159520; active = well fitted curve in the direction sought with a large enough effect in the repeat runs; an effect the other way counts as inactive or inconclusive; note: % is set by controls: 0 for no effect and ±100 for the full control effect; nearly all actives have a fitted effect of over 50% in size)
Procedure, shortened: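 Tet-on ROR gamma CHO cells (1,000/well) were plated 4 hr, given compounds in DMSO for 2 hr at 37 C, then induced with 1 uM final doxycycline for 16 hr. Viability was read as ATP by CellTiter-Glo luminescence after 30 min.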

[10] = molecular target: Nuclear receptor ROR-gamma (Homo sapiens) (UniProt P51449); experiment: qHTS assay to identify small molecule antagonists of the retinoid-related orphan receptor gamma (ROR-gamma) signaling pathway (AID 1159521; active = well fitted curve in the direction sought with a large enough effect in the repeat runs; an effect the other way counts as inactive or inconclusive)
Procedure, shortened: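 Readout: ONE-Glo luciferase luminescence, 30 min at room temperature. System: Tet-on RORγ CHO, RORE-LUC. Sequence: compound 2 h, doxycycline 1 uM final, 16 h at 37 C.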

Clc1ccc(Cn2c(CN3CCCC3)nc3ccccc32)cc1
inactive: Potency [1] | Potency [2] | Potency [3] | Potency [4] | Potency [5]

N=c1ccn2c(n1)O[C@H]1[C@H](O)[C@@H](CO)O[C@H]12
inactive: Potency [1] | Potency [2] | Potency [3] | Potency [4] | Potency [6] | Potency [7]

CCOCC(O)COc1ccc(NC(=O)CC[S+](C)C)cc1 (configuration not stated)
inactive: Potency [1] | Potency [8] | Potency [2] | Potency [3] | Potency [4] | Potency [5] | Potency [6] | Potency [7]

COc1cc2nc(N(C)CCCNC(=O)C3CCCO3)nc(N)c2cc1OC (configuration not stated)
inactive: Potency [1] | Potency [8] | Potency [2] | Potency [3] | Potency [4] | Potency [5] | Potency [6] | Potency [7]

CCCC(=O)Nc1ccc(O)c(C(C)=O)c1
inactive: Potency [1] | Potency [8] | Potency [2] | Potency [3] | Potency [4] | Potency [5] | Potency [6] | Potency [7]

C/C=C/C(=O)CC
inactive: activity change, negative = cytotoxicity [1] 7.61% [at 13.2 µM] | viability change, negative = cytotoxic [8] 1.57% [at 15.1 µM] | activity, negative = cytotoxic [2] 18.8% [at 15.1 µM] | activation [3] 0.579% [at 15.1 µM] | activity change, negative = cytotoxicity [4] 28.8% [at 15.1 µM] | viability change, negative = cytotoxic [5] -12.1% [at 15.8 µM]

CCN(CC)c1ccc(C(=C2C=CC(=[N+](CC)CC)C=C2)c2cc(S(=O)(=O)O)ccc2S(=O)(=O)[O-])cc1
inactive: Potency [1] | Potency [8] | Potency [2] | Potency [3] | Potency [4] | Potency [6] | Potency [7]

CCN(CC)CCNC(=O)c1cc(Br)c(N)cc1OC
inactive: Potency [8] | Potency [2] | Potency [3] | Potency [4] | Potency [5] | Potency [6] | Potency [7]

c1ccc(C(O[C@H]2CCCN(CCc3ccc4c(c3)OCO4)C2)c2ccccc2)cc1
inactive: Potency [1] | Potency [8] | Potency [2] | Potency [4] | Potency [9] | Potency [5]

CCCCC1=NC2(CCCC2)C(=O)N1Cc1ccc(-c2ccccc2-c2nn[nH]n2)cc1
inactive: Potency [8] | Potency [2] | Potency [4] | Potency [9] | Potency [5] | Potency [6] | Potency [7]

OC(CN1CCC(Cc2ccc(F)cc2)CC1)c1ccc(Cl)cc1 (configuration not stated)
inactive: Potency [2] | Potency [4] | Potency [9] | Potency [5]

NCC(=O)O
inactive: Potency [1] | Potency [8] | Potency [2] | Potency [4] | activity, negative = cytotoxicity [9] -1.28% [at 19 µM] | viability change, negative = cytotoxic [5] -1.65% [at 15.8 µM] | activation [6] -0.769% [at 15.8 µM] | activation [7] -2.92% [at 15.8 µM]

CO[C@@H]1[C@H](OC(=O)/C=C/C=C/C=C/C=C/C(=O)O)CC[C@]2(CO2)[C@H]1[C@@]1(C)O[C@@H]1CC=C(C)C
inactive: Potency [1] | Potency [8] | Potency [2] | Potency [4] | Potency [5] | Potency [6]

CC(COCCO)OCCO (configuration not stated)
inactive: Potency [1] | Potency [8] | Potency [2] | Potency [4] | Potency [9]

COC(=O)c1ccc(I)cc1S(=O)(=O)NC(=O)Nc1nc(C)nc(OC)n1
inactive: Potency [1] | Potency [8] | Potency [2] | Potency [4] | Potency [9] | Potency [5] | Potency [6]

CN(C)CCN(Cc1ccc(Cl)cc1)c1ccccn1
inactive: Potency [8] | Potency [2] | Potency [4] | Potency [9]

CN(C)c1ccc(CCO)cc1
inactive: Potency [8] | Potency [2] | Potency [4] | Potency [9] | Potency [5]

O=S(c1cc(Cl)cc(Cl)c1O)c1cc(Cl)cc(Cl)c1O
inactive: Potency [8] | Potency [2] | Potency [4] | Potency [9] | Potency [5]

C[C@H]1C[C@H]2[C@@H]3CCC4=CC(=O)C=C[C@]4(C)[C@@]3(Cl)[C@@H](O)C[C@]2(C)[C@@]1(O)C(=O)CO
inactive: Potency [1] | Potency [8] | Potency [2] | Potency [4] | Potency [9] | Potency [5] | Potency [6]

Nc1ncn([C@H]2C[C@H](O)[C@@H](CO)O2)c(=O)n1
inactive: Potency [1] | Potency [8] | Potency [2] | Potency [4] | Potency [9] | Potency [5]

Nc1c(CC(=O)O)cccc1C(=O)c1ccc(Br)cc1
inactive: Potency [8] | Potency [2] | Potency [4] | Potency [5] | Potency [6]

COc1ccc(S(=O)(=O)N2C(=O)[C@@](c3ccccc3OC)(N3C[C@H](O)C[C@H]3C(=O)N(C)C)c3cc(Cl)ccc32)c(OC)c1
inactive: Potency [8] | Potency [2] | Potency [4] | Potency [9] | Potency [6]

CCCCc1ncc(/C=C(\Cc2cccs2)C(=O)O)n1Cc1ccc(C(=O)O)cc1
inactive: Potency [1] | Potency [8] | Potency [2] | Potency [4] | Potency [9] | Potency [5] | Potency [7]

CC(=O)NO
inactive: Potency [1] | Potency [8] | Potency [2] | Potency [4] | Potency [9] | Potency [5] | Potency [6] | Potency [7]

C/C=C/C=C/CO
inactive: Potency [8] | Potency [2] | Potency [4] | Potency [9] | Potency [5] | Potency [6] | Potency [7]

CCCCOC(=O)CCCCCCCC(=O)OCCCC
inactive: Potency [1] | Potency [8] | Potency [2] | Potency [4] | Potency [9] | Potency [5] | Potency [6] | Potency [7]

COC(=O)C1=C(C)NC(COC(N)=O)=C(C(=O)OC(C)C)C1c1cccc(Cl)c1Cl (configuration not stated)
inactive: Potency [1] | Potency [2] | Potency [4] | Potency [10] | Potency [6] | Potency [7]

CC1=CCCC(C)(C)C12CCC(C)O2 (configuration not stated)
inactive: Potency [1] | Potency [8] | Potency [2] | Potency [4] | Potency [6] | Potency [7]

CCCCC(=O)OCC(=O)[C@H]1[C@H](C)C[C@H]2[C@@H]3C[C@H](F)C4=CC(=O)C=C[C@]4(C)[C@@]3(F)[C@@H](O)C[C@@]21C
inactive: Potency [1] | Potency [8] | Potency [2] | Potency [4] | Potency [9] | Potency [5] | Potency [6] | Potency [7]

CCCCCCCN
inactive: Potency [8] | Potency [2] | Potency [4] | Potency [9] | Potency [5] | Potency [6] | Potency [7]

Reference: PubChem BioAssay (Tox21)
